Values joined by “and” are separate entries in the source; they are usually repeats but may differ in a detail not shown here. Identical values can stand only once. Counter-ions that a name gives are not always drawn. The whole screen tested about 5,800 compounds, of which about 620 (11%) showed activity. The sample as a whole holds a higher share of actives than the screen did. A number with no mark means an inactive call.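 The calls were made as follows: active = score above a cut-off or among the top three wells of a plate; in these data no inactive exceeds 0.85.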
Tested on: primary human hepatic stellate cells (donor 1)
Assay: scaled lipid accumulation score (0 = DMSO-like, 1 = nortriptyline-like); higher = stronger HSC inactivation (lipid re-accumulation), active = hit call of the paper
Conditions: 48 h
[1] = library stock concentration: 1 mM
[2] = library stock concentration: 3.33 mM
[3] = library stock concentration: 10 mM
[4] = library stock concentration: 80 uM
[5] = library stock concentration: 400 uM
[6] = library stock concentration: 2 mM

Question: Which “scaled lipid accumulation score” value [1] does the source give for CCCCCCCCCSCCCCCCCC(=O)O [9-Thiastearic Acid] here?
Answer: Its value is 0.031.

Question: Which “scaled lipid accumulation score” value [2] does the source give for CN1CCc2nc(C(=O)N[C@@H]3C[C@@H](C(=O)N(C)C)CC[C@@H]3NC(=O)C(=O)Nc3ccc(Cl)cn3)sc2C1 [Edoxaban] here?
Answer: The value was no more than -0.009.

Question: And the “scaled lipid accumulation score” value [3]?
Answer: The value was 0.008.

Question: Which “scaled lipid accumulation score” value [3] does the source give for CC(=O)N[C@@H](Cc1c[nH]c2ccccc12)C(=O)O [Acetyltryptophan] here?
Answer: Its value is no more than 0.

Question: COc1cc(C(O)C(=O)O)ccc1O (configuration not stated) was tested. Which “scaled lipid accumulation score” value [3] did it give?
Answer: Its value is no more than -0.036.

Question: With c1nc(CC2CCNCC2)c[nH]1 [Immepip dihydrobromide] as the compound, how does the “scaled lipid accumulation score” value [3] read?
Answer: The value was 0.011.

Question: How did the “scaled lipid accumulation score” value [1] turn out when CC/C=C/C[C@H](O)/C=C/[C@H]1[C@H](O)CC(=O)[C@@H]1C/C=C\CCCC(=O)O [17-trans Prostaglandin E3] was run?
Answer: Its value is no more than 0.

Question: With Cc1c[nH]c(-c2cnc(NCCNc3ccc(C#N)cn3)nc2-c2ccc(Cl)cc2Cl)n1.Cl as the compound, how does the “scaled lipid accumulation score” value [3] read?
Answer: The value was 1.08 (active).

Question: Which results are given for Cc1cnc(-c2cnc(NCCNc3ccc(C#N)cn3)nc2-c2ccc(Cl)cc2Cl)[nH]1?
Answer: scaled lipid accumulation score [4]: 0.041; scaled lipid accumulation score [5]: 0.005; scaled lipid accumulation score [6]: 0.182; scaled lipid accumulation score [2]: 0.229; scaled lipid accumulation score [3]: 0.814

Question: CCCCC[C@H](O)/C=C/[C@H]1C(=O)C[C@H](O)[C@@H]1C/C=C\CCCC(=O)NC(CO)CO [Prostaglandin D2 serinol amide] was tested. Which “scaled lipid accumulation score” value [1] did it give?
Answer: The value was no more than 0.

Question: CCCCC/C=C\C/C=C\C/C=C\CC1OC1CCCC(=O)O (configuration not stated) [5,6-Epoxyeicosatrienoic acid] was tested. Which “scaled lipid accumulation score” value (library stock concentration: 100 uM) did it give?
Answer: The value was no more than -0.021.

Question: For CC[C@@H]([C@H](C)O)n1ncn(-c2ccc(N3CCN(c4ccc(OC[C@@H]5CO[C@@](Cn6cncn6)(c6ccc(F)cc6F)C5)cc4)CC3)cc2)c1=O [Posaconazole] [listing 1 of 2 here], which “scaled lipid accumulation score” value [3] is on record?
Answer: The value was 0.869 (active).

Question: What does the source list for CCC(C)n1ncn(-c2ccc(N3CCN(c4ccc(OCC5COC(Cn6cncn6)(c6ccc(Cl)cc6Cl)O5)cc4)CC3)cc2)c1=O (configuration not stated) [Itraconazole]?
Answer: scaled lipid accumulation score (library stock concentration: 2.8 mM): ≤ 0; scaled lipid accumulation score [2]: 0.492; scaled lipid accumulation score [3]: 0.522

Question: For CC[C@@H]([C@H](C)O)n1ncn(-c2ccc(N3CCN(c4ccc(OC[C@@H]5CO[C@@](Cn6cncn6)(c6ccc(F)cc6F)C5)cc4)CC3)cc2)c1=O [Posaconazole] [listing 2 of 2 here], which “scaled lipid accumulation score” value [2] is on record?
Answer: Its value is 0.134.

Question: COc1ccc(C(=O)NCc2ccc(OCCN(C)C)cc2)cc1OC was tested. Which “scaled lipid accumulation score” value [3] did it give?
Answer: Its value is 0.061 and 0.313.

Question: How did the “scaled lipid accumulation score” value [3] turn out when Cc1cc(C)c(N(Cc2ccccc2)S(=O)(=O)c2ccc(OCCNC(=O)c3cc4ccccc4o3)cc2)c(C(=O)NO)c1 was run?
Answer: Its value is no more than -0.001.

Question: CN(C)Cc1c(C(=O)NCCOc2ccc(C(=O)NO)cc2)oc2ccccc12 was tested. Which “scaled lipid accumulation score” value [2] did it give?
Answer: The value was 0.855 (active).

Question: And the “scaled lipid accumulation score” value [3]?
Answer: The value was 1.01 (active).

Question: CC(/C=C1\SC(=S)N(CC(=O)O)C1=O)=C\c1ccccc1 [Epalrestat] was tested. Which “scaled lipid accumulation score” value [2] did it give?
Answer: The value was no more than 0.

Question: What about the “scaled lipid accumulation score” value [3] of the same compound?
Answer: The value was no more than 0.

Question: Which “scaled lipid accumulation score” value [1] does the source give for O=C(O)CCCC=CCC1C2CCC(O2)C1CNNC(=O)Nc1ccccc1 (configuration not stated) here?
Answer: Its value is ≤ 0 and ≤ -0.021.

Question: With O=C(O)[C@]1(O)C[C@@H](O)[C@@H](O)[C@H](O)C1 [Quinic acid] as the compound, how does the “scaled lipid accumulation score” value read?
Answer: The value was no more than 0.

Question: For Cc1c(C(=O)c2ccccc2)c(N)c(-c2ccccc2)n1Cc1ccc(Cl)cc1, which “scaled lipid accumulation score” value [1] is on record?
Answer: The value was no more than 0.

Question: CCCCCCCCCCCCCCCCCCOC[C@H](COP(=O)([O-])OCC[N+](C)(C)C)OC(C)=O was tested. Which “scaled lipid accumulation score” value [1] did it give?
Answer: The value was ≤ 0 and ≤ -0.021.

Question: For CC(=O)Nc1nc(C)c(-c2ccc(Cl)c(S(=O)(=O)NCCO)c2)s1, which “scaled lipid accumulation score” value [4] is on record?
Answer: Its value is no more than -0.016.

Question: What about the “scaled lipid accumulation score” value [5] of the same compound?
Answer: The value was no more than -0.016.

Question: What about the “scaled lipid accumulation score” value [6] of the same compound?
Answer: Its value is no more than -0.016.

Question: What about the “scaled lipid accumulation score” value [2] of the same compound?
Answer: The value was no more than 0.

Question: What about the “scaled lipid accumulation score” value [3] of the same compound?
Answer: Its value is ≤ 0 and ≤ -0.016.

Question: With O=c1oc2c(O)c(O)cc3c(=O)oc4c(O)c(O)cc1c4c23 [Ellagic acid] as the compound, how does the “scaled lipid accumulation score” value [4] read?
Answer: The value was no more than 0.

Question: What about the “scaled lipid accumulation score” value [5] of the same compound?
Answer: Its value is no more than 0.

Question: And the “scaled lipid accumulation score” value [6]?
Answer: Its value is no more than 0.

Question: What about the “scaled lipid accumulation score” value [3] of the same compound?
Answer: Its value is no more than 0.

Question: With O=C(c1cccc(Cl)c1F)N1CCN(Cc2cccc(Nc3nccs3)n2)CC1 as the compound, how does the “scaled lipid accumulation score” value [2] read?
Answer: Its value is no more than 0.

Question: And the “scaled lipid accumulation score” value [3]?
Answer: Its value is 0.453.

Question: For CN(C)c1ccc(-c2nc3c(N4CCN(CC(=O)Nc5nccs5)CC4)c(Cl)cnc3[nH]2)cc1, which “scaled lipid accumulation score” value [2] is on record?
Answer: Its value is 0.858 (active).

Question: What about the “scaled lipid accumulation score” value [3] of the same compound?
Answer: The value was 0.949 (active).

Question: For CCCCC/C=C/C=C1/C(=O)C=C[C@@H]1C/C=C\CCCC(=O)O [15-deoxy-.DELTA.12,14-Prostaglandin J2], which “scaled lipid accumulation score” value [1] is on record?
Answer: Its value is no more than 0.

Question: How did the “scaled lipid accumulation score” value [3] turn out when CSc1ccc(C(=O)c2[nH]c(=O)[nH]c2C)cc1 [Enoximone] was run?
Answer: Its value is 0.125.

Question: Which “scaled lipid accumulation score” value [3] does the source give for Cc1cc(NC2CCCCC2)nc(-n2nc(C)cc2C)n1 here?
Answer: The value was no more than -0.03.

Question: Which “scaled lipid accumulation score” value [3] does the source give for COc1c(C)cnc(Cn2cnc3c(Cl)nc(N)nc32)c1C [listing 1 of 2 here] here?
Answer: The value was 0.768.

Question: Which “scaled lipid accumulation score” value (library stock concentration: 5.8 mM) does the source give for COc1ccc2[nH]c([S+]([O-])Cc3ncc(C)c(OC)c3C)nc2n1 (configuration not stated) [Tenatoprazole] here?
Answer: The value was 0.081.

Question: Which “scaled lipid accumulation score” value [2] does the source give for COc1c(C)cnc(Cn2cnc3c(Cl)nc(N)nc32)c1C [listing 2 of 2 here] here?
Answer: Its value is 0.885 (active).

Question: Which “scaled lipid accumulation score” value (library stock concentration: 18.2 mM) does the source give for N#CC(=Cc1cc(Cl)cc(Cl)c1)c1cccnc1 here?
Answer: The value was 0.033.

Question: CN(C[C@@H]1COCCO1)S(=O)(=O)Nc1ccc2ccc3ncc(-c4cnn(C)c4)cc3c(=O)c2c1 was tested. Which “scaled lipid accumulation score” value [2] did it give?
Answer: Its value is no more than 0.

Question: What about the “scaled lipid accumulation score” value [3] of the same compound?
Answer: The value was no more than 0.

Question: With O.O.O.O.O.O.O.O.O.O.O.O.O.O.O.O.O=S(=O)([O][Al])OC[C@H]1O[C@@](COS(=O)(=O)[O][Al])(O[C@H]2O[C@H](COS(=O)(=O)[O][Al])[C@@H](OS(=O)(=O)[O][Al])[C@H](OS(=O)(=O)[O][Al])[C@H]2OS(=O)(=O)[O][Al])[C@@H](OS(=O)(=O)[O][Al])[C@@H]1OS(=O)(=O)[O][Al] [Sucralfate sodium (10% w/v in dmso)] as the compound, how does the “scaled lipid accumulation score” value (library stock concentration: 900 uM) read?
Answer: Its value is no more than 0.

Question: With COc1ccc2[nH]c(I)c(CCNC(C)=O)c2c1 [2-Iodomelatonin] as the compound, how does the “scaled lipid accumulation score” value [3] read?
Answer: Its value is 0.011.

Question: For CN(C)CCCn1cc(C2=C(c3c[nH]c4ccccc34)C(=O)NC2=O)c2ccccc21 [listing 1 of 2 here], which “scaled lipid accumulation score” value [3] is on record?
Answer: Its value is 1.04 (active).

Question: Which “scaled lipid accumulation score” value [2] does the source give for CN(C)CCCn1cc(C2=C(c3c[nH]c4ccccc34)C(=O)NC2=O)c2ccccc21 [listing 2 of 2 here] here?
Answer: The value was 0.071.

Question: What about the “scaled lipid accumulation score” value [3] of the same compound?
Answer: The value was 0.777.

Question: And the “scaled lipid accumulation score” value (library stock concentration: 12.1 mM)?
Answer: The value was 0.519.

Question: Which “scaled lipid accumulation score” value [1] does the source give for COc1ccc2c(c1)c(C1=C(c3c[nH]c4ccccc34)C(=O)NC1=O)cn2CCCN(C)C here?
Answer: The value was 0.018.

Question: And the “scaled lipid accumulation score” value [2]?
Answer: Its value is 0.054 and ≤ 0.

Question: What about the “scaled lipid accumulation score” value [3] of the same compound?
Answer: The value was 0.706.

Question: For CN(C)CCCn1cc(C2=C(c3c[nH]c4ccccc34)C(=O)NC2=O)c2ccccc21 [Bisindolylmaleimide I], which “scaled lipid accumulation score” value [2] is on record?
Answer: Its value is 0.663.

From the supplement of paper PMC9135407
